From PubChem BioAssay
Compounds with a hit are over-represented: about 28% of the library has one in this group of screens.
CYP2C19 inhib – human CYP2C19 inhibition | P33261 | CYP2C19 Supersomes, luciferin-H EGE luminescence, 30 min | inhibition, % at 5 µM | actives 21% (n = 96,000);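 active = CYP2C19 inhibition above a set limit at 5 µM in the primary screen, cut at about 50% in these data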
Target sequence (P33261 whole entry, looked up): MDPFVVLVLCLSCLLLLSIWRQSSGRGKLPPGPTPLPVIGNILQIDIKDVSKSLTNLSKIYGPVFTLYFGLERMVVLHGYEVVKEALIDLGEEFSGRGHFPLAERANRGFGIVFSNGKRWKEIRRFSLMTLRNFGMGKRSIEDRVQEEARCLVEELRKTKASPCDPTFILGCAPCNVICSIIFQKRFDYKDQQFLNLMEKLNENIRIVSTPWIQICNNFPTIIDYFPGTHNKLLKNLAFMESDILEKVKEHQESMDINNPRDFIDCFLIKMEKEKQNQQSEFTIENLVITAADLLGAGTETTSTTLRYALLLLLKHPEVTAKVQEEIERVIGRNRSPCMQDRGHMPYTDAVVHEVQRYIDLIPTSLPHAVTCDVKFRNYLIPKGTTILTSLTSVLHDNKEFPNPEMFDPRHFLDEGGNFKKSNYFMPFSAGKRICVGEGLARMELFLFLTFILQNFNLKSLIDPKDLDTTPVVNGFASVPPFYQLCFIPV
CYP2C9 inhib – blocks human cytochrome P450 2C9; P11712; CYP2C9 Supersomes, luciferin-H conversion, luminescence; AID 777; inhibition, % at 5 µM; actives 20% (n = 96,000);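 active = blocking of liver enzyme CYP2C9 beyond about 50% at 5 µM, limit read from the data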
D1 mod – D1 dopamine receptor (human) allosteric modulation; B-score at 10 µM; actives 5.9% (n = 58,000); HEK293 D1, CRE-luciferase, dopamine EC30 potentiation; actives deviate in either direction; P21728; AID 641;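 active = luminescence count or its row- and column-corrected plate score outside the 99.7% band of the plate's sample wells, on either side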
CYP2C9 activ – activators of human CYP2C9 | actives 1.4% (n = 96,000) | P11712 | AID 1024 | recombinant CYP2C9, luciferin-H conversion, luminescence; stronger effect = higher value; factor 1 = untreated enzyme, 0 = blocked | activation factor at 5 µM;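 active = activation factor of 2 or more for CYP2C9 at a 5 µM dose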
CYP2C19 act – activators of human cytochrome P450 2C19; P33261; recombinant CYP2C19, luciferin-H EGE luminescence; stronger effect = higher value; 0 = fully inhibited enzyme, 1 = untreated enzyme; activation factor at 5 µM; 96,000 tested, under 10 active; AID 1025;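 active = activation factor of at least 2 at 5 µM in the primary screen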
hDAT+cocaine – modulates human dopamine transporter uptake under cocaine | B-score at 10 µM | LLC-PK1 hDAT cells, [14C]-dopamine uptake with cocaine IC80; actives deviate in either direction | actives 1.3% (n = 110,000) | Q01959;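 active = Z score or B-score, a plate-position-corrected score, falls beyond the plate's 99.7% confidence bounds, in either direction; inactive = both scores lie inside the 99.7% bounds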
Hits are given with their value; n = inactive; x = no result shown.

SMILES	CYP2C19 inhib	CYP2C9 inhib	D1 mod	CYP2C9 activ	CYP2C19 act	hDAT+cocaine
Nc1nonc1C(=O)NCCNCc1ccccc1OCc1ccccc1F	n	n	n	n	n	n
O=C(CSc1nnc(-c2cccnc2)n1-c1ccccc1)Nc1ccc2c(c1)OCO2	n	n	n	n	n	n
O=C1CC2(CCCCCC2)Oc2ccccc21	x	x	x	x	x	n
CC(=O)c1c(C)n(CC(=O)NCc2ccc3c(c2)OCO3)c2ccccc12	75	59	n	n	n	n
COc1ccc(NC(=O)CSc2nnc(-c3ccccc3Cl)n2Cc2ccco2)c(OC)c1	55	51	n	n	n	n
COc1ccc2nc(Nc3nc(CSc4nnnn4-c4ccccc4)cc(=O)[nH]3)nc(C)c2c1	n	n	x	n	n	n
CO/N=C/c1ccc(N2CCN(C(=O)c3ccc(Cl)cc3Cl)CC2)c([N+](=O)[O-])c1	n	n	x	n	n	n
COc1ccc(NCC(=O)Nc2ccc(Cl)cc2C)c(OC)c1	93.1	99.4	n	n	n	n
Cc1ccc(CSCC(=O)Nc2ccc3c(c2)OCO3)cc1	59	n	x	n	n	n
Cc1c(C(=O)NCc2cccnc2)oc2ccc(S(=O)(=O)N3CCCCCC3)cc12	n	51	n	n	n	n
O=C(CCc1nc2ccccc2[nH]1)N1CCN(C(=O)c2ccco2)CC1	x	x	n	x	x	x
CCOC(=O)C1=C(N)Oc2cc(C)n(CCc3ccc(OC)c(OC)c3)c(=O)c2C1c1cccnc1 (stereo not drawn)	n	n	n	n	n	n
O=C(CSc1ccc(Cl)cc1)N1CCN(c2ncc(C(F)(F)F)cc2Cl)CC1	n	81	x	n	n	n
CC1=C(C(=O)OCc2ccccc2)C(c2ccccc2-c2ccccc2)NC(=O)N1CCCCCC(=O)O (stereo not drawn)	x	x	x	x	x	2.8
CCOC(=O)C1=C(CN2CCN(c3ccc(F)cc3)CC2)NC(=O)NC1c1cccs1 (stereo not drawn)	88.4	91.1	n	n	n	n
Cc1cc(C)cc(NS(=O)(=O)c2ccc(NC(=S)NC(=O)c3ccc(Br)o3)cc2)c1	n	74.0	x	n	n	n
CCOc1ccccc1-c1nc(C(N)=O)c2[nH]c(=O)n(-c3cccc(C)c3)c2n1	n	63.7	n	n	n	x
O=C(CSc1nc(-c2ccccc2)cc(=O)[nH]1)NCc1ccc2c(c1)OCO2	n	96	n	n	n	n
CCCc1oc2c(c(=O)c1CC)C(=O)CC(C)(C)C2	n	n	n	n	n	n
O=C(O)c1ccc2c(c1)C(=O)N(C(Cc1ccc(O)cc1)C(=O)O)C2=O (stereo not drawn)	n	n	n	n	n	n
COc1ccc(Cn2nnc(C(=O)Nc3ccc(F)cc3)c2N)cc1	n	n	n	n	n	n
CC(C)n1c(SCC(=O)Nc2nc3ccccc3s2)nc2c1c(=O)n(C)c(=O)n2C	x	x	x	x	x	n
N#Cc1c(SCC(=O)O)nc(N2CCCCC2)c2c1CCCC2	n	n	x	n	n	n
CCOc1ccc(S(=O)(=O)Nc2cc(Sc3ncn[nH]3)c3oc(=O)sc3c2)cc1	69	67	x	n	n	n
Cc1cccc(CN2CCCC(C(=O)N3CCc4ccccc4C3)C2)c1 (stereo not drawn)	64	n	x	n	n	n
SMILES	CYP2C19 inhib	CYP2C9 inhib	D1 mod	CYP2C9 activ	CYP2C19 act	hDAT+cocaine
Cc1nn(C(C)c2nc(-c3ccccc3)no2)c(C)c1[N+](=O)[O-] (stereo not drawn)	n	n	x	n	n	n
O=c1c(Oc2ccccc2)coc2cc(O)cc(O)c12	x	x	x	x	x	n
CC1(C)NC(=O)N(CCOCCOc2ccccc2)C1=O	n	n	x	n	n	n
Cn1c(CN2CCC(C(N)=O)CC2)c(C#N)c2ccccc21	x	x	n	x	x	n
CC(C)=CC(=O)OCC(=O)Nc1ccc(F)cc1Cl	63	n	x	n	n	n
COc1ccc(CC(=O)NCc2cccs2)cc1	n	n	n	n	n	n
Cc1nc(CC(=O)c2c(C)cc(O)cc2O)cs1	n	n	n	n	n	n
Cc1cc(/C=N\NC(=O)CC(=O)NC2CCCCC2)c(C)n1-c1ccc(Cl)c(Cl)c1	n	n	x	n	n	-3.71
CCn1c(C(O)c2ccc3c(c2)OCO3)nc2ccccc21 (stereo not drawn)	97.9	n	n	n	n	n
COc1ccc(NC(=O)CCc2c(C)nc3nc(C)nn3c2C)cc1	n	n	x	n	n	n
COc1ccc(C(=O)Nc2ccccc2C(=O)NCCCn2ccnc2)cc1	85	100	n	n	n	n
CCN(CC)C(=O)N1CCC(NC(=O)c2ccccc2)CC1	n	n	n	n	n	n
O=C(OCc1ccccc1)c1cccc(-c2nnn(Cc3ccccc3)n2)c1	n	63	x	n	n	n
O/N=C1/C2C3CC4C5C3C1C5C1(OCCO1)C42 (stereo not drawn)	n	n	n	n	n	n
CC1(C)CC(c2csc(N)n2)CCO1 (stereo not drawn)	n	n	n	n	n	n
CCOc1ccc(CC(=O)Nc2sc(Cc3ccccc3)c(C)c2C(N)=O)cc1OCC	n	n	x	n	n	n
COC(=O)/C(=C\c1c(OC)cc(OC)cc1OC)C(=O)c1ccc2c(c1)OCO2	x	x	x	x	x	n
Cc1cccc(-c2cc3nc(C)cc(NCCCn4ccnc4)n3n2)c1	93	96	x	n	n	n
COc1ccccc1CNC(=O)COC(=O)c1cnccn1	67.2	n	n	n	n	n
COc1ccc(NC2CC(=O)N(CCc3ccccc3)C2=O)cc1 (stereo not drawn)	x	x	x	x	x	n
CC(C)C(c1nnnn1C1CCCC1)N1CCc2ccccc21 (stereo not drawn)	n	57	n	n	n	n
O=S(=O)(Nc1ccc(N2CCOCC2)nn1)c1ccccc1	n	n	x	n	n	n
CCOC(=O)Cc1csc(NC(=O)Cc2cccs2)n1	n	n	n	n	n	n
CCCCCCS(=O)Cc1ccccc1 (stereo not drawn)	90.7	n	n	n	n	n
O=C(c1ccccc1)N1CCN(C(=O)c2ccc(OC(F)(F)F)cc2)CC1	n	n	x	n	n	n
SMILES	CYP2C19 inhib	CYP2C9 inhib	D1 mod	CYP2C9 activ	CYP2C19 act	hDAT+cocaine
CS(=O)(=O)N(CC(=O)NCCC1=CCCCC1)c1ccc2c(c1)OCO2	62	57	n	n	n	n
Cc1cc2c(c(SCC(=O)N(C)c3ccccc3)n1)C(=O)OC2	63	n	n	n	n	n
Cn1c(-c2c(N)n(CCc3ccccc3)c3nc4ccccc4nc23)nc2ccccc21	58	100	x	n	n	n
CCOC(=O)c1c(-c2ccc(C)o2)csc1NC(=O)CSc1nnnn1-c1ccccc1	80	96	n	n	n	n
O=C(CSCc1ccc(F)cc1)NCc1ccco1	70	n	x	n	n	n
c1ccc2c(c1)oc1c(NCCN3CCOCC3)ncnc12	n	n	n	n	n	n
O=C(Nc1ccccc1F)N(CCCN1CCOCC1)Cc1cc2cc3c(cc2[nH]c1=O)OCCO3	90	52	n	n	n	n
O=C(Nc1ccccc1)N1CCN(c2cccc(C(F)(F)F)c2)CC1	58	n	x	2	n	n
